Pf Dd2 growth: qHTS Primary assay for Inhibitors of Plasmodium falciparum Dd2 growth in vitro; P. falciparum Dd2 growth, SYBR Green, 72 h; Potency, µM (highest dose often 28.9 µM), without a hit: at the highest dose activity, negative = inhibition, actives largely listed as inhibitors; 4.3% of 120,000 active; AID 1347417, 2020; active means well fitted inhibition curve with a large enough effect;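 further: plate controls were DMSO vehicle for no effect and reference drug for full effect; nearly all actives have a fitted effect of over 65% in size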
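Readout: SYBR Green fluorescence, 485 nm excitation, 535 nm emission, after ~16 h lysis at 37C. Before that, Dd2-infected red cells (2.5% hematocrit) grew 72 h with compound, 29 uM top final concentration.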
* hit, by the source's call; [ ] = dose if it differs, or a comment. Shown is part of a subset that was picked to be rich in hits. Potency means the concentration at half of the fitted maximal effect.

What do the screens show for `O=C(c1ccc2c(c1)N(Cc1ccccc1F)C(=O)c1ccccc1S2=O)N1CCC(Cc2ccccc2)CC1` (stereo not drawn)?
Pf Dd2 growth: -3.2%

How did CN1CCC2(CC1)Cc1ccccc1CN([S+](C)(=O)[O-])C2 do in these assays?
Pf Dd2 growth: -26.8%

How did CC(Cc1cnccn1)NC(=O)c1ccc2nc(-c3ccc(F)cc3)cn2c1 (stereo not drawn) do in these assays?
Pf Dd2 growth: -16.9%

Results for O=C(C1CCOCC1)N1CCC(c2nc(C3CCOCC3)no2)C1 (stereo not drawn) ?
Pf Dd2 growth: 35.6%

What do the screens show for `CC(C)=CCC1(C(=O)O)CCCN(C(=O)Cc2c[nH]c(=O)n(C)c2=O)C1` (stereo not drawn)?
Pf Dd2 growth: -8.0%

How did COc1ccc(CNC(=O)[C@@H]2Cc3nc[nH]c3CN2Cc2ccc(CO)o2)cc1 do in these assays?
Pf Dd2 growth: inactive

How did C=CCN(Cc1cccc(OC)c1)C(=O)c1ccccc1C#N do in these assays?
Pf Dd2 growth: -11.8%

How did Cc1ccc2nc(N(Cc3cccnc3)C(=O)Cc3ccccc3)sc2c1 do in these assays?
Pf Dd2 growth: 5.01µM*

How did COCCOCc1nc(C2CCN(C(=O)C3(c4ccccc4)CC3)C2)no1 (stereo not drawn) do in these assays?
Pf Dd2 growth: -6.7%

How did COc1ccc(-c2nc3c(c(-c4ccccc4)n2)CN([S+](=O)([O-])c2c(C)noc2C)CC3)cc1 do in these assays?
Pf Dd2 growth: 19.3%

What do the screens show for `CS(=O)(=O)N(C1CCOCC1)C1CN(C(=O)Nc2ccccc2F)C1`?
Pf Dd2 growth: 6.1%

How did Cc1noc2c(N3CCNC(=O)C3)cc(-c3cccs3)nc12 do in these assays?
Pf Dd2 growth: -0.1%[44.1 µM]

What do the screens show for `CCCC(=O)N1Cc2ccccc2CC2(CCCN2CCC)C1` (stereo not drawn)?
Pf Dd2 growth: 8.91µM*

How did OC1CCOC2(CCNCC2)C1 (stereo not drawn) do in these assays?
Pf Dd2 growth: 28.5%

Results for O=C(CN1C(=O)C2(SCC(=O)N2c2ccc(F)c(F)c2)c2ccccc21)Nc1cccc(Cl)c1 (stereo not drawn) ?
Pf Dd2 growth: 12.6µM*

How did Cc1ccsc1-c1[nH]nc2ncc(-c3cn[nH]c3)nc12 do in these assays?
Pf Dd2 growth: 27.2%[44.1 µM]

Results for COc1ccc(Cl)cc1-c1ccc2c(c1)C(=O)N1CC[C@H](NC(=O)c3cccs3)[C@H]1C(=O)N2 ?
Pf Dd2 growth: 7.94µM*

What do the screens show for `CCc1ccc(S(=O)(=O)c2cn(C)c3cc(N4CCN(CC)CC4)c(F)cc3c2=O)cc1`?
Pf Dd2 growth: 260.0%[5.79 µM]

What do the screens show for `Cc1nonc1OCCNC(=O)C1CC(=O)N(Cc2ccccn2)C1` (stereo not drawn)?
Pf Dd2 growth: 0.4%

How did CCOC(=O)c1ccc2c(c1)N(Cc1cc(C)ccc1C)C(=O)c1ccccc1S2(=O)=O do in these assays?
Pf Dd2 growth: inactive

Results for CN(C)CCNC(=O)C[C@@H]1O[C@H](CNC(=O)c2ccco2)[C@@H](O)[C@H]1O ?
Pf Dd2 growth: 2.1%[44.1 µM]

How did COc1cc(OC)cc(-c2nn(-c3ccc(C)cc3C)c(OC(C)=O)c2-c2ccc(NC(C)=O)cc2)c1 do in these assays?
Pf Dd2 growth: -18.2%

What do the screens show for `CCN1CCC2(Cc3ccccc3CN(C(=O)Cc3ccccc3)C2)C1` (stereo not drawn)?
Pf Dd2 growth: 11.2µM*

How did CCc1nncn1C1CCN(S(=O)(=O)c2ccc(F)cc2)CC1 do in these assays?
Pf Dd2 growth: -11.4%

Results for COc1ccc(-c2nn(-c3ccccc3)cc2CN2CCN(C)C(C)C2)c(F)c1 (stereo not drawn) ?
Pf Dd2 growth: 11.2µM*

How did Cn1ncc(N2CCCC(CC(=O)N3CCN(Cc4ccccc4)CC3)C2)cc1=O (stereo not drawn) do in these assays?
Pf Dd2 growth: -5.9%

What do the screens show for `O=C(COc1ccccc1)N1CCCC(Nc2ccc(F)cc2)C1` (stereo not drawn)?
Pf Dd2 growth: -6.6%

How did COc1ccc(-c2cnc(Nc3cc(F)cc(N4CCOCC4)c3)c3c2CCO3)cn1 do in these assays?
Pf Dd2 growth: 11.2µM*

How did O=C(c1ccc(Cl)cc1)N1CC2(CCN(C3COC3)CC2)Cc2ccccc21 do in these assays?
Pf Dd2 growth: 10.2%

How did COCCNC(=O)[C@@H]1CCC[C@@H](NC(=O)CC(C)C)CN(C)C(=O)C1 do in these assays?
Pf Dd2 growth: 23.8%[44.1 µM]

What do the screens show for `COc1cc(C2c3c(-c4cc(C)ccc4O)n[nH]c3C(=O)N2Cc2cccnc2)cc(OC)c1OC` (stereo not drawn)?
Pf Dd2 growth: -7.8%

What do the screens show for `Cc1ccc(-c2ccc(C=O)cc2)c(C)c1`?
Pf Dd2 growth: 49.0%[44.1 µM]

Results for COC[C@H]1C[C@@H](NS(=O)(=O)c2ccc(F)cc2)[C@H](O)[C@@H]1O ?
Pf Dd2 growth: 8.9%[44.1 µM]

Results for O=C(C1CCCCC1)N1CC[C@H](c2nc3ccccc3s2)C1 ?
Pf Dd2 growth: -25.5%[44.1 µM]

Results for COc1ccc(CNC(=O)c2ccc(NC(=O)N3CCCCc4ccccc43)cc2)cc1 ?
Pf Dd2 growth: -22.6%

Results for COC(=O)c1ccc2c(c1)N(Cc1ccccc1)C(=O)c1ccccc1S2(=O)=O ?
Pf Dd2 growth: 56.5%

What do the screens show for `Cc1noc(C)c1CN1CCc2nc(C(=O)Nc3cccc(C(F)(F)F)c3)oc2CC1`?
Pf Dd2 growth: 12.6µM*
